Hit rate of the full screen: of about 390,000 compounds, about 17,000 (4.4%) were called active. Inconclusive results (about 8%) are left out. Calls come from the whole dose curve; as a rule, active = well fitted inhibition curve with a large enough effect; inconclusive = small, poorly fitted or top-dose-only effect; inactive = no such curve, though single readings can be large or run the other way. The list comes from a sample in which actives are over-represented; it also holds similar structures and randomly drawn compounds.
% is set by controls: 0 for no effect and ±100 for the full control effect; potency is the fitted concentration of half-maximal effect.

For the assay, the target named is Lysine-specific demethylase 4A (Homo sapiens) (UniProt O75164). Nature of the assay: qHTS Assay for Inhibitors of JMJD2A-Tudor Domain. Note: nearly all actives have a fitted effect of over 50% in size. The following applies: AlphaScreen JMJD2A-Tudor / H3K4me3 peptide binding; series mostly up to 114 µM; activity change, negative = inhibition: at the top concentration. From the text: JMJD2A is a jumonji-domain-containing lysine demethylase that uses Fe(II) together with 2-OG to effect oxidative demethylation of histones. Methylation is one of many […] modification that affect epigenetic transcription. […] It is proposed that the functions of JmjD2A binding to the histones, is to maintain marks after they are installed and to spread the modifications by […], establishing a self-propagating cycle for rapid methylation over a large area of chromatin. […] Thus, small molecule targeting of the JMJD2A-tudor domain interaction with its target methylhistone mark is expected to enable sophisticated experiments probing the fine regulatory pathways leading to selective demethylation of a given methyllysine locus based on the methylation state of adjacent histone marks. A quantitative high throughput AlphaScreen has been developed to identify small molecule inhibitors based on a protocol published by NCGC and SGC [4].
Lysine-specific demethylase 4A (Homo sapiens), sequence (O75164 whole entry, looked up, the tested form may be a part): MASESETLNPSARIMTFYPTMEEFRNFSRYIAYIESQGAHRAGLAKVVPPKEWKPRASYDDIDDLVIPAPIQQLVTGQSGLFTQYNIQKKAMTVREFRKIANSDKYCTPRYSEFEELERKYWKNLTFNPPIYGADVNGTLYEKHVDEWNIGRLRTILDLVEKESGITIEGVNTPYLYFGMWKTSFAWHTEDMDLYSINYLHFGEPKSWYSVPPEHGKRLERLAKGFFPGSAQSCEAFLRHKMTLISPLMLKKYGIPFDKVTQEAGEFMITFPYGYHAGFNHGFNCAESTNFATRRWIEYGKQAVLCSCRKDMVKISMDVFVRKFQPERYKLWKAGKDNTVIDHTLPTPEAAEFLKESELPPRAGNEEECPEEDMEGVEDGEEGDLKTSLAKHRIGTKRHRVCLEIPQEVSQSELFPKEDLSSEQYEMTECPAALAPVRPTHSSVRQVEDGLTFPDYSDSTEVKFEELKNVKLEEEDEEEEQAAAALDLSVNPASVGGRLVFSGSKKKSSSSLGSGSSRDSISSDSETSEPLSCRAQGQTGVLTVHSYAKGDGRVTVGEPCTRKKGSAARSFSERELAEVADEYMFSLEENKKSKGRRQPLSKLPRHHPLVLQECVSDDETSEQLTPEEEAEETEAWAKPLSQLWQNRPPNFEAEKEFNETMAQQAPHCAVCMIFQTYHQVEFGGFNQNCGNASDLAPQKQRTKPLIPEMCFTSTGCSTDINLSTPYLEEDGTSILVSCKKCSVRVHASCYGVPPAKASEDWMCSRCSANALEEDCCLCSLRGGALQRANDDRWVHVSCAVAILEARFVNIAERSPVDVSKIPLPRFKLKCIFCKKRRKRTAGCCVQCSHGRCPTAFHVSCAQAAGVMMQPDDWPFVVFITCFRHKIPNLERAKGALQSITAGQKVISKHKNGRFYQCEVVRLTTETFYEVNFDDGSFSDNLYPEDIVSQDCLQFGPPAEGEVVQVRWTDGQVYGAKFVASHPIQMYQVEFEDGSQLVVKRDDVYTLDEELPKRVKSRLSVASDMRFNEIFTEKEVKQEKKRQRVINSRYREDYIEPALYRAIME
Although AlphaScreen has significant advantages with its utility in a variety of epigenetic target assays, the primary screening data provided in this deposition should be used with caution due to the prevalence of screening artifacts. The top compound concentration tested was high (>100uM) in this assay, which increases number of actives and potential artifacts. An AlphaScreen counterscreen is highly recommended to be run against any putative actives to eliminate non-specific artifacts. Alternatively, one can use other AlphaScreen assays in PubChem to filter out promiscuous hits.
[1] Lee, J. et al. Distinct binding modes specify the recognition of methylated histone H3K4 and H4K20 by JMJD2A-tudor. Nat Struct Mol Biol. 15(1); 109-11. 2008. PMID: 18084306
[2] Yasgar, et al. Compound Management for Quantitative High-Throughput Screening. JALA. 2008 Apr;13(2):79-89. PMID: 18496600
[3] Inglese, et al. Quantitative high-throughput screening: a titration-based approach that efficiently identifies biological activities in large chemical libraries. Proc Natl Acad Sci. 1;103(31):11473-8. 2006. PMID: 16864780
[4] Quinn et al. A homogeneous method for investigation of methyl-dependent protein-protein interactions in epigenetics. Nucleic Acids Res., 38(2):e11. 2010. PMID: […]
[5] Baell,Holloway. New substructure filters for removal of pan assay interference compounds (PAINS) from screening libraries and for their exclusion in bioassays. J Med Chem. 53(7):2719-40. 2010. PMID: 20131845
NIH Molecular Libraries Probe Production Network [MLPCN]
NIH Chemical Genomics Center [NCGC]
Structural Genomics Consortium (SGC)
To each well of a 1,536w plate, 2ul of JMJD2A-Tudor (final 100nM) and 1ul biotinylated histone peptide methylated at Lys4 [b-H3(1-18)K4me3] (final 50nM) were added in 1x PBS buffer, pH 7.4, containing 0.01% Tween-20, using a nanoliter dispenser. Formation of a protein-peptide complex proceeded at room temperature for 30 min. A Kalypsys pin-tool transferred 23nl of library compound solution in DMSO to each well. Following a 30 min incubation of the protein-peptide complex with compounds at room temperature, a mixture of 40 µg/mL each streptavidin-coated donor and nickel chelate acceptor AlphaScreen beads (final 10 µg/mL) was added in a 1ul dispense for a final volume of 4ul, followed by a brief centrifugation (1000 rpm, 1 min). Plates were incubated protected from the light for 20 min at room temperature. Microplates were then read on an EnVision multilabel plate reader using the 1,536 plate HTS AlphaScreen aperture (excitation time 80 ms, measurement time 240 ms).
(In qHTS, concentration-response curves come from the screen itself.)
On to `C=CCn1c(=S)sc2c(=O)[nH]c(C)nc21`, for which the “activity change, negative = inhibition” value is -6.04% (inactive).

`C(=N/N1CCN(c2ccccc2)CC1)/c1cccs1`: the “activity change, negative = inhibition” value is -28.8% (inactive).

In the case of `O=S(=O)(c1ccccc1)c1nc(-c2ccccc2F)oc1NCc1cccnc1`, the “activity change, negative = inhibition” value is -32.6% (inactive).

Consider `CCOC(=O)C[C@H]1c2ccc(C(F)(F)F)cc2S(=O)(=O)N1c1ccccc1`, for which the “activity change, negative = inhibition” value was -14.3% (inactive).

For the molecule `COc1ccccc1-c1cc2nc(C)c(CCC(=O)O)c(C)n2n1`, the “activity change, negative = inhibition” value was 1.33% (inactive).

In the case of `O=C(c1ccc2c(=O)n(Cc3ccco3)c(=S)[nH]c2c1)N1CCCC1`, the “activity change, negative = inhibition” value is -18.4% (inactive).

As to `O=C(COc1ccc(Cl)cc1)NCCC1=CCCCC1`, the “activity change, negative = inhibition” value was 35.4% (inactive).

`Cc1ccc(N(C)C(=O)C2CCN(S(=O)(=O)c3ccc4c(c3)CCCN4C(=O)C3CCC3)CC2)cc1`: the “activity change, negative = inhibition” value was -11.6% (inactive).

Regarding `COC(=O)c1ccc(N2CCOCC2)c(NC(=O)c2ccc3c(c2)OCCO3)c1`, the “activity change, negative = inhibition” value is -0.69% (inactive).

As to `Cc1ccc(NC(=O)CSc2nc3c([nH]c4ccccc43)c(=O)n2-c2ccccc2)c(C)c1`, the “activity change, negative = inhibition” value was -9.03% (inactive).

On to `CCOc1ccccc1/C=N/NC(=O)CNC(=O)COc1ccccc1`, for which the “activity change, negative = inhibition” value is -34.1% (inactive).

Consider `CC1CCN(C(=O)Cn2c(=O)n(-c3ccc(Cl)cc3)c(=O)c3c4c(sc32)CCC4)CC1`, for which the “activity change, negative = inhibition” value is -8.53% (inactive).

Turning to `Cc1ccc(NC(=O)CN2c3ccccc3S(=O)(=O)c3ccccc32)cc1F`, the “activity change, negative = inhibition” value is -10.6% (inactive).

As for `CCOc1cccc(-c2nn3c(-c4ccccn4)nnc3s2)c1`, the Potency is 79.4 µM (active).

With `C[C@@H](NC(=O)c1nc[nH]c1C(=O)N1CCN(C(=O)OC(C)(C)C)CC1)c1ccccc1`, the Potency is 79.4 µM (active).

As to `Cc1cc(Cl)ccc1NC(=O)Cc1ccc(NC(=O)N2CCCCc3ccccc32)cc1`, the “activity change, negative = inhibition” value was -24% (inactive).

As for `CCC(=O)Nc1nnc(S(=O)(=O)N(CC(C)C)c2ccccc2)s1`, the “activity change, negative = inhibition” value is -3.73% (inactive).

In the case of `Cc1cc(N=Nc2ccc3ccccc3c2)ccc1O`, the Potency is 44.7 µM (active).

Take `CC(C)c1ccc(NC(=O)c2cc(S(=O)(=O)N3CCc4ccccc4C3)ccc2F)cc1`: the “activity change, negative = inhibition” value is -12.2% (inactive).

Consider `COC(=O)c1ccc(/C=N/NC(=O)C(=O)N2CCCCCC2)cc1`, for which the “activity change, negative = inhibition” value is 7.78% (inactive).

With `CCC1=Nc2cc(C(=O)NCC(C)c3ccccc3)ccc2Sc2ccc(C)cc21` (centres undefined), the “activity change, negative = inhibition” value was -12.7% (inactive).

As to `CCS(=O)(=O)N1CCC(n2c(C)nc3cccnc32)CC1`, the “activity change, negative = inhibition” value is -7.47% (inactive).

As to `Cc1ccc2[nH]c(=O)c(-c3nc4c(C)cccn4c3NCc3ccco3)cc2c1`, the activity change, negative = inhibition was -23.3% [at 11.4 µM] (inactive).

Regarding `CC(=O)c1c(C)n(-c2ccc(C)cc2)c2ccc(O)cc12`, the “activity change, negative = inhibition” value is -2.04% (inactive).

As for `CCOc1cc(/C=C2\C(=N)N3N=C(C)SC3=NC2=O)ccc1OCCOc1ccccc1`, the “activity change, negative = inhibition” value was -0.685% (inactive).

As to `COc1ccc(NC(=O)c2sc3nc(-c4cc5cccc(OC)c5oc4=O)[nH]c(=O)c3c2C)cc1`, the “activity change, negative = inhibition” value was -15.1% (inactive).

For `CCOc1ccc(-c2nonc2NC(=O)c2oc3ccc(CC)cc3c2C)cc1`, the “activity change, negative = inhibition” value was -12.6% (inactive).

As for `COc1ccc(NC(=O)NCc2ccc3c(c2)OCO3)c(OC)c1`, the “activity change, negative = inhibition” value is -0.641% (inactive).

For the molecule `CCOc1ccc(S(=O)(=O)Nc2ccc3oc4c(c3c2)CC(C)CC4)cc1` (centres undefined), the “activity change, negative = inhibition” value was -24.4% (inactive).

Turning to `COc1ccc2c(c1)c(=O)c(S(=O)(=O)c1ccc(F)cc1)cn2CC(=O)Nc1ccc(C)cc1C`, the “activity change, negative = inhibition” value was -15.6% (inactive).

For the molecule `CC(Sc1nnc2c(n1)C1CCC2(C)C1(C)C)C(=O)Nc1ccccc1` (centres undefined), the “activity change, negative = inhibition” value is -11.3% (inactive).

As to `CCC(=O)c1ccc(OCC(O)Cn2nc(C)c(C(C)=O)c2C)cc1` (centres undefined), the “activity change, negative = inhibition” value is -28.5% (inactive).

On to `Cc1c(CNC2CCCCC2)c(C(=O)O)c(C)n1Cc1cccc(Cl)c1`, for which the “activity change, negative = inhibition” value was -17.4% (inactive).

As for `Cc1ccc(NC(=O)Cn2nnc3sc4c(c3c2=O)CCC(C)C4)cc1` (centres undefined), the “activity change, negative = inhibition” value is -12.8% (inactive).

With `Cc1c(C)n(Cc2ccc(Cl)cc2)c2ccc(C(=O)NCCCN3CCOCC3)cc12`, the Potency was 89.1 µM (active).

For the molecule `COC(=O)c1cccc(N(CC(=O)NCC2CCCO2)C(=O)CCC(=O)Nc2cc(C)on2)c1` (centres undefined), the “activity change, negative = inhibition” value is 0.702% (inactive).

Turning to `CN1/C(=C\C=C2\N=C(c3ccc(F)cc3)OC2=O)C(C)(C)c2ccccc21`, the Potency was 56.2 µM (active).

`COc1cccc(CN2CCc3nc(SCC(=O)Nc4ccccc4)[nH]c(=O)c3C2)c1`: the Potency result was “inactive”.

As for `CCOC(=O)c1c(C)oc2nc(C)nc(N(CC(C)C)CC(C)C)c12`, the “activity change, negative = inhibition” value is -5.5% (inactive).

For `CC1CCN(S(=O)(=O)c2nnc(NC(=O)COc3ccccc3F)s2)CC1`, the “activity change, negative = inhibition” value is -9.72% (inactive).

In the case of `C=CCN(CC=C)CCOc1ccccc1[N+](=O)[O-]`, the Potency is 1 µM (active).

For the molecule `C=Cc1ccc(Cn2c(C(=O)O)c(CNC3CCCC3)c3ccc(C)cc32)cc1`, the “activity change, negative = inhibition” value was -29.7% (inactive).

In the case of `Nc1ccc(Nc2ccccc2)cc1`, the Potency is 39.8 µM (active).

On to `CC(CN1CCCCC1)c1ccccc1` (centres undefined), for which the Potency is 3.98 µM (active).

`O=C(C1CCN(Cc2ccc(Cl)cc2)CC1)N1CCN(Cc2ccc3c(c2)OCO3)CC1`: the Potency was 2.51 µM (active).

As to `N#Cc1nc(COc2ccc(-c3ccccc3)cc2)oc1NCc1cccnc1`, the Potency was 44.7 µM (active).

Take `Cc1c(NC(=O)Cc2ccccc2)cccc1-c1nc2cccnc2s1`: the “activity change, negative = inhibition” value is -22.5% (inactive).

As for `O=C(Nc1ccc(Br)cc1)c1ccc(Br)c(S(=O)(=O)NCc2ccccc2)c1`, the “activity change, negative = inhibition” value is -16.7% (inactive).

For `COc1ccc(C2C(C#N)=C(N)Oc3cc(N)ccc32)cc1OC` (centres undefined), the “activity change, negative = inhibition” value was -20.1% (inactive).
